High-throughput results deposited in PubChem BioAssay by National Center for Advancing Translational Sciences (NCATS).
Sampled rows, rich in hits. Any-hit rate of the full collection: about 19%.
Lassa entry inh – qHTS for Inhibitors of binding or entry into cells for Lassa Virus | Lassa virus pseudotype entry inhibition, cell reporter | Potency, µM (top dose mostly 37.9 µM), for inactives: top-dose activity change, negative = inhibition, most hits filed as inhibitors | 300,000 tested, 1.2% active | AID 540256, 2011; calls by dose curve; tested in HEK293 cells; further: potency means the concentration at half of the fitted maximal effect; on the % scale 0 is the no-effect control and ±100 the full control effect; nearly all actives have a fitted effect of over 50% in size
Pf growth 48h – Primary qHTS for delayed death inhibitors of the malarial parasite plastid, 48 hour incubation | Potency, µM (titrated, usually from 28.7 µM), for the others: top-dose activity change, negative = inhibition, actives largely listed as inhibitors | 310,000 tested, 5.9% active | AID 504832, 2011 | P. falciparum luciferase growth in erythrocytes, 48 h; further: potency means the concentration at half of the fitted maximal effect; on the % scale 0 is the no-effect control and ±100 the full control effect
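In quantitative HTS format, infected erythrocytes bearing luciferase-reporter parasites were treated for a single generation at 37 C. Luminescence after adding detection reagent served as the growth measure.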
MARV entry inh – qHTS for inhibitors of binding or entry into cells for Marburg Virus; 300,000 tested, 1.8% active; Marburg virus pseudotyped entry inhibition, cell reporter; Potency, µM (highest dose often 37.8 µM), for the others: at the top dose activity change, negative = inhibition, hits mostly inhibitors; calls by dose curve; tested in HEK293 cells; further: potency means the concentration at half of the fitted maximal effect; on the % scale 0 is the no-effect control and ±100 the full control effect
Pf growth 96h – Primary qHTS for delayed death inhibitors of the malarial parasite plastid, 96 hour incubation. 320,000 tested, 6.9% active. P. falciparum luciferase reporter growth, 96 h. AID 504834, 2011. Potency, µM (highest dose often 28.7 µM), without a hit: at the highest dose activity change, negative = inhibition, usual class: inhibitors; further: potency means the concentration at half of the fitted maximal effect; on the % scale 0 is the no-effect control and ±100 the full control effect
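Two parasite generations (96 h, 37 C, 5% CO2) of compound exposure in infected erythrocytes (0.05% parasitemia, 2% hematocrit). Luciferase-reporter P. falciparum; decreased luminescence indicates inhibited growth, aimed at apicoplast-acting delayed death.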
CHX counter – Cycloheximide Counterscreen for Small Molecule Inhibitors of Shiga Toxin; 300,000 tested, 12% active; AID 2314, 2010; cell reporter, cycloheximide protein synthesis inhibition counterscreen; max response, %; in the data active means max response mostly above about 13%, no sharp cut-off; inactive means mostly below about 14%; further: read at 38.3 µM for the half of the compounds with a filed dose; 0% is about no effect
Shiga inhibitor – A qHTS for Small Molecule Inhibitors of Shiga Toxin; Vero cells, Shiga toxin protein synthesis inhibition reporter; inhibition, % at 38.7 µM; 290,000 tested, 9.2% active; AID 2315, 2010; in the data active means inhibition mostly above about 28%, no sharp cut-off; inactive means mostly below about 43%; further: 0% is about no effect
An asterisk follows results filed as active; ? = inconclusive; nt = no result shown; ! = not confirmed by another sample; [ ] = another dose, or the depositor's remark. Unless noted, the call rests on the fitted dose curve; in most records, active means well fitted inhibition curve with a large enough effect; inconclusive means small, poorly fitted or top-dose-only effect, or another doubt; inactive means no such curve, though single readings can be large or run the other way.

SMILES	Lassa entry inh	Pf growth 48h	MARV entry inh	Pf growth 96h	CHX counter	Shiga inhibitor
Cc1ccc(NN=C2c3ccccc3-c3ccccc32)cc1	?	106%	2%	185%	48*	70*
COc1ccc2c(Sc3ccc(C)cc3)c(C(=O)NC(C)C)[nH]c2c1	-27%[46.1 µM]	nt	-25%[46.1 µM]	nt	nt	nt
COc1ccc(CN2CCNC(=O)C2CC(=O)NCCC2=CCCCC2)cc1OC (configuration not stated)	nt	-6%	nt	10µM*	2	9
CSCCC(=O)N1CCC(n2nccc2NC(=O)CCCc2ccccc2)CC1	nt	?	nt	?	17*	21
COc1ccc(C2=CC(=O)OC3(CCCCC3)O2)cc1	-7%	4.1µM*	-9%	?	6	18
O=C(O)c1cccc(Nc2ncnc3scc(-c4ccccc4)c23)c1	-13%[46.1 µM]	nt	3%[46.1 µM]	nt	nt	nt
COc1ccc(-c2cc(C(=O)N3CCN(C(c4ccccc4)c4ccccc4)CC3)no2)cc1	?	?	?	12µM*	6	14
COc1ccc(CN(CCC(c2ccc(F)cc2)C2CCOC(C)(C)C2)C(=O)c2ccco2)cc1 (configuration not stated)	?	9.3µM*	7.9µM*!	?	0	1
C=CCS(=O)(=O)c1nc2ccccc2s1	?	?	-31%	?	44*	21
C#CCOCCOCCOCCNc1nc(N2CCN(C(=O)[C@H](Cc3cc4ccccc4[nH]3)n3cc(C(N)CC(C)C)nn3)CC2)nc(N2CCN(C(=O)[C@H](CCC(=O)O)n3cc(C(N)[C@H](C)CC)nn3)CC2)n1 (some centres not stated)	nt	8%	nt	46%	-3	42
CCOc1ccc(CNc2nc3nc(C)c(Cc4ccccc4)c(=O)n3[nH]2)cc1	22%[46.1 µM]	nt	?	nt	nt	nt
Cc1ccc(S(=O)(=O)COCCN2CCN(S(=O)(=O)c3ccc(C)cc3)CCC2=O)cc1	nt	nt	nt	nt	-4	4
Cn1c(-c2ccccc2)cc2ccccc21	-25%	22%	-25%	24%	7	2
CCc1c(C)sc(NC(=O)CC#N)c1C#N	1%	-2%	2%	0.83µM*	4	-13
Cc1ccc(-c2cccc(C3CC=CC4C3C(=O)N(Cc3ccccc3)C4c3ccc4ccccc4c3)c2)cc1 (configuration not stated)	nt	?	nt	?	6	-6
CC(=O)Oc1cccc(N2C(=O)c3cccc4c([N+](=O)[O-])ccc(c34)C2=O)c1	nt	26%	nt	-2%	-3	-5
CCOC(=O)C1=C(C)Nc2ccccc2N=C1NC(=O)C(CC)c1ccccc1 (configuration not stated)	9%	-22%	?	4%	1	-8
Cc1cc(C(=O)N/N=C2\CC(=O)CC(C)(C)C2)n[nH]1	21%	11%	0%	2%	6	-9
O=C(CCc1ccncc1)N1CCCC(Nc2ccc(F)c(F)c2)C1 (configuration not stated)	nt	0%	nt	13µM*	1	-2
CCN(CC)C(C(=O)Nc1ccc2c(c1)OCO2)c1ccccc1 (configuration not stated)	5%	-8%	-2%	nt	-4	-5
COc1ccccc1CNC(=O)COC(=O)c1n[nH]c2ccccc12	?	nt	-20%	?	13	12
CCCCCCNc1cc2n(c(=O)n1)CCc1cc(OC)c(OC)cc1-2	-9%	?	-16%	nt	1	27
Cc1cc(C(=O)Nc2ccc(F)cc2C)cs1	nt	-19%	nt	-21%	-4	31
COc1ccc(/C=C/C(=O)NCc2ccccn2)cc1	17%	15%	?	44%	17*	34*
Cc1cccc(NC(=S)NNC(=O)c2csc(C(C)C)c2)c1	16%	128%	?	116%	42*	42*
SMILES	Lassa entry inh	Pf growth 48h	MARV entry inh	Pf growth 96h	CHX counter	Shiga inhibitor
CC(Sc1nc(N)cc(=O)[nH]1)C(=O)N1CCOCC1 (configuration not stated)	?	3%	?	17%	nt	nt
Cc1cccc(N/C(N)=N/c2nc3c(c(=O)[nH]2)CCCC3)c1	4%	13%	-45%	22%	1	-8
COCCn1c(N)c(N(Cc2ccccc2)C(=O)c2ccc(-c3ccc(Cl)cc3)o2)c(=O)[nH]c1=O	-21%	?	1%	-14%	nt	nt
O=C(Nc1cccc(F)c1)c1ccc(-c2ccccc2)s1	16%[46.1 µM]	nt	?	nt	nt	nt
Cc1[nH]c2ccc(C(=O)NC3CCCC3)cc2c1C	nt	1%	nt	-27%	nt	nt
O=C(N/N=C\c1ccc(O)c([N+](=O)[O-])c1)C1COc2ccccc2O1 (configuration not stated)	nt	3%	nt	21%	-3	-1
CC1CC(C)CN(CCCNC(=O)C2CCC(=O)N2C2CCCC2)C1 (configuration not stated)	14%	51%	6%	10µM*	-5	16
Cc1ccc(NC(=O)NC2CCCCCCC2)cc1C	nt	4%	nt	?	27	19
C[C@H](N)CN1CCc2ccc(Br)cc21	?	nt	3.5µM*	nt	nt	nt
COc1ccc(S(=O)(=O)Nc2ccc3oc4c(c3c2)CCCC4)cc1	?	nt	10µM*	nt	nt	nt
CCOC(=O)CSc1nnc(CCCCCN2C(=O)c3cccc4cccc(c34)C2=O)o1	-1%	?	-15%	-30%	-4	-11
O=C(Nc1cccc(C(F)(F)F)c1)NC1CCCCC1	4µM*	nt	14%	nt	16	15
O=C(Cc1ccccc1)N/N=C/c1cc(Br)cs1	?	14%	24%	?	14*	17
